# Mdm2-MdmX inh: inhibitors of human Mdm2-MdmX association, primary screen, cell-based, luminescence, split luciferase, SaOS-2, uHTS. actives 3% (n = 330,000). SaOS-2 split-luciferase Mdm2/MdmX complementation. AID 485346, 2010. inhibition, % at 8 µM. Protein Mdm4 (Homo sapiens) + E3 ubiquitin-protein ligase Mdm2 (Homo sapiens), …;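 active = inhibition of at least 50% at 8 µM in the primary screen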
# Target sequence (O15151 whole entry, looked up): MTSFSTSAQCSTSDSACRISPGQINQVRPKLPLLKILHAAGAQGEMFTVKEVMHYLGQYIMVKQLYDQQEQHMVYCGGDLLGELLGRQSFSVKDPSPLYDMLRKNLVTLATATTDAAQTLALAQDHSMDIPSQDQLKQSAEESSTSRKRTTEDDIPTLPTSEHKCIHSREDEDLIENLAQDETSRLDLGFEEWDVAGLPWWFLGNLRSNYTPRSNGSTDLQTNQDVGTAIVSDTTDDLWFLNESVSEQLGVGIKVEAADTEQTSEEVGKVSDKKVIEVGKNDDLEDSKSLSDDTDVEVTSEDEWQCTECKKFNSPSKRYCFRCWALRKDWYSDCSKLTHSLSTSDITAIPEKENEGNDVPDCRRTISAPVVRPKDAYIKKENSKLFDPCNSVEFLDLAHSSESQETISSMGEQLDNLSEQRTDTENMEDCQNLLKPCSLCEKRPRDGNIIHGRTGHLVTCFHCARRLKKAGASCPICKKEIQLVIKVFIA
# Target sequence (Q00987 whole entry, looked up): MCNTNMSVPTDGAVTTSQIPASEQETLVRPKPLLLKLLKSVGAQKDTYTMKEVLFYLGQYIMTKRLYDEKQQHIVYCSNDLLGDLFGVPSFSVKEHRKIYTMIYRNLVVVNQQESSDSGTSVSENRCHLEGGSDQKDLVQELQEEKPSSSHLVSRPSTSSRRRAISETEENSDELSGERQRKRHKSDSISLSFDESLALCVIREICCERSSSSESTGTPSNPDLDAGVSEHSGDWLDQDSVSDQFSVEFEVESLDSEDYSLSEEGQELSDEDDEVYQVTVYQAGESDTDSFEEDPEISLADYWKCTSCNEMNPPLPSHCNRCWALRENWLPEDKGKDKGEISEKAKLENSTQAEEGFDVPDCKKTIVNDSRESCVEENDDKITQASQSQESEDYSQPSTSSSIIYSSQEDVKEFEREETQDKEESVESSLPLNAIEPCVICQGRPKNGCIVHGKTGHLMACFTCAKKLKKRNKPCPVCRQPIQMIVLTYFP
# HSP90 refold inh: HSP90 inhibitors, primary screen, cell lysate, luminescence; actives 0.91% (n = 290,000); inhibition, % at 5.6 µM; Rabbit reticulocyte lysate, luciferase refolding luminescence, 3 h; Heat shock protein HSP 90 (rabbit reticulocyte lysate; luciferase refolding); AID 1789, 2009;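 active = inhibition above the screen-wide mean plus 3 SD, computed separately per campaign, cut at about 16% in these data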;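 note: 0% = DMSO wells and 100% = 60 µM geldanamycin wells; inhibitors lower the luminescence because luciferase stays unfolded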
# KKLEB cytotox: cytotoxicity in KKLEB CF airway cells, primary screen, cytotoxicity control for CF NF-kB inhibitor project, cell-based, uHTS, fluorescence assay plates; actives 0.36% (n = 360,000); activity change (cytotoxicity), % at 5 µM; KKLEB CF airway cells viability, ATPlite luminescence, overnight; hits give low values; cells stimulated with P. aeruginosa culture filtrate;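 active = corrected activity change at or below -50% at 5 µM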
# LGR2 inh: inhibitors of bursicon-induced LGR2 CRE-luciferase signal, primary screen, cell-based, HEK293, CRE-luciferase reporter, bursicon stimulation | inhibition, % at 9.99 µM | bursicon-stimulated, 4 h | actives 0.35% (n = 380,000) | AID 720647, 2013 | Drosophila bursicon receptor LGR2 (rickets);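 active = drop in luminescence signal, shown as inhibition above about 50% in the replicate tests, limit read from the data, passing the limit was not always enough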;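 note: agonist challenge used bursicon conditioned medium at about half maximal strength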
# CF NFkB inh: inhibitors of PAF-induced NF-kB signaling, primary screen, cell-based, GFP fluorescence, uHTS; KKLEB NF-kB-GFP reporter, GFP fluorescence overnight; inhibition, % at 5 µM; actives 0.86% (n = 360,000); AID 588850, 2011;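 active = at least 50% inhibition at 5 µM, scaled per plate between neutral and stimulator controls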;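 note: PAF is a Pseudomonas aeruginosa culture filtrate used as stimulus; plate controls were PAF-stimulated DMSO wells for no effect and unstimulated DMSO wells for full effect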
# Peg3 prom inh: Peg3 promoter-driven luciferase inhibitors, primary screen, cell-based, HeLa, luciferase luminescence; HeLa PEG-Prom luciferase reporter, overnight; AID 588405, 2011; inhibition, % at 20 µM; actives 1.7% (n = 360,000);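 active = inhibition of at least 50% at 20 µM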
# Starred values were filed as active, the others as inactive; nt = not tested or not shown. Compounds with a hit are over-represented: about 3.6% of the library has one in this group of screens.
SMILES,Mdm2-MdmX inh,HSP90 refold inh,KKLEB cytotox,LGR2 inh,CF NFkB inh,Peg3 prom inh
CN(C)/C=N/C1=C(C#N)C(c2ccc(Br)cc2)c2ccc3ccccc3c2O1 (configuration not stated),35.6,16.8*,2.6,-6.7,-10.5,-0.5
Cc1cccc(S(=O)(=O)N2C[C@@H](O)COC[C@@H]3O[C@@H](CC(=O)NCCCN4CCOCC4)CC[C@H]32)c1,nt,nt,nt,2.6,nt,nt
C=C(NC(=O)C(=C)NC(=O)c1csc(C2=NC3c4csc(n4)C4NC(=O)c5csc(n5)C(C(C)(O)C(C)O)NC(=O)C5CSC(=N5)/C(=C/C)NC(=O)C(C(C)O)NC(=O)c5csc(n5)C3(CC2)NC(=O)C(C)NC(=O)C(=C)NC(=O)C(=C)NC(=O)C(C(C)C)NC2C=Cc3c(C(C)O)cc(nc3C2O)C(=O)OC4C)n1)C(N)=O (configuration not stated),nt,nt,-16.0,-6.9,-112.6,81.2*
COc1ccc(CNC(=O)Nc2nc(C(N)Cc3ccc(C(F)(F)F)cc3)cs2)cc1 (configuration not stated),nt,nt,-7.8,-3.1,23.1,95.4*
COC(=O)c1ccc(-c2nc(-c3cccs3)no2)cc1,-53.0,5.1,-1.4,83.7*,0.5,4.7
COc1ccc2sc(-c3ccccc3OC)c(-c3ccc(OCCN(C)C)cc3)c2c1,11.1,nt,-27.7,4.7,14.2,89.0*
C[C@@H]1CN([C@@H](C)CO)C(=O)c2cc(NC(=O)CCCN(C)C)ccc2O[C@H]1CN(C)S(=O)(=O)c1cn(C)cn1,nt,nt,nt,-7.9,nt,nt
C[C@@H]1CCCCO[C@H](CN(C)C(=O)C2CCCCC2)[C@H](C)CN([C@H](C)CO)C(=O)c2cc(NC(=O)CCC(F)(F)F)ccc2O1,nt,nt,nt,5.9,nt,nt
O=[N+]([O-])c1ccc(N2CCN(Cc3ccccc3)CC2)c2c1no[n+]2[O-],nt,nt,-60.9*,101.9*,42.3,95.0*
NS(=O)(=O)OCCCc1ccccc1,-19.4,0.0,1.9,5.2,-0.6,-1.4
COC(=O)c1ccc(NC(=O)c2ccc(NC(=O)c3ccco3)cc2)cc1,16.7,-0.3,-3.9,15.3,-4.0,-5.8
NC(Cc1ccc(Cl)cc1)c1csc(NC(=O)NCCc2ccccc2)n1 (configuration not stated),nt,nt,-23.7,0.7,5.6,95.6*
O=C1NC(=S)S/C1=C\c1cc2ccccc2nc1N1CCCCC1,44.7,1.3,-37.6,6.5,54.9*,38.3
COc1cc(CNC(=O)Nc2nc(C(N)Cc3ccc(Cl)cc3)cs2)cc(OC)c1OC (configuration not stated),nt,nt,-8.9,5.6,22.3,86.3*
O=C(/C=C/c1ccc(Br)cc1)c1ccco1,18.6,2.9,-9.2,-18.4,27.0,90.2*
COc1ccc(NC(=O)N(C)C[C@@H]2Oc3ccc(NC(=O)Cn4cnnn4)cc3C(=O)N([C@H](C)CO)C[C@H]2C)cc1,nt,nt,nt,15.1,nt,nt
C[C@@H]1CCCCO[C@@H](CN(C)S(C)(=O)=O)[C@@H](C)CN([C@H](C)CO)C(=O)c2cc(NC(=O)Cc3ccccc3)ccc2O1,nt,nt,nt,-17.3,nt,nt
COc1ccc2c3c(n(C)c2c1)[C@H](CO)N(Cc1cc(F)ccc1F)CC31CN(C(C)=O)C1,nt,nt,nt,-0.4,nt,nt
COc1ccc(CC(N)c2csc(NC(=O)NCCc3ccccc3)n2)cc1 (configuration not stated),nt,nt,-13.6,11.2,13.4,57.9*
Cc1cc(NC(=O)CCCS(=O)(=O)c2nc(-c3cccs3)cc(C(F)(F)F)n2)no1,-6.0,1.2,-53.1*,23.6,89.9*,105.8*
CCc1cccc(CC)c1NC(=S)NCCc1ccc(O)c(O)c1,5.3,-1.9,-16.9,23.0,34.5,8.1
N#C[C@@H]1[C@H](c2ccc(C#Cc3cccc(F)c3)cc2)[C@@H](CO)N1C(=O)C1CC1,nt,nt,nt,53.9*,nt,nt
Nc1ccc(Sc2cc(Cl)nc(N)n2)cc1,21.7,3.1,nt,nt,nt,nt
CC(=O)NCc1ccc(C(=O)CCl)s1,24.3,-9.9,-25.5,2.9,8.6,68.9*
O=C(CCl)N1c2ccccc2Sc2c1ccc1ccccc21,nt,nt,-16.3,-77.4,4.4,58.2*
SMILES,Mdm2-MdmX inh,HSP90 refold inh,KKLEB cytotox,LGR2 inh,CF NFkB inh,Peg3 prom inh
O=C(c1cc2cc(Cl)cc(Cl)c2oc1=O)N1CCOCC1,11.5,-0.9,0.1,nt,-8.2,55.2*
O=c1cc(Nc2ccc3c(c2)OCO3)[nH]c(=O)n1-c1ccc(Br)cc1,9.5,0.5,-10.4,nt,-5.3,-19.5
Cc1cc(Br)ccc1SCC(=O)OCC(O)=C(C#N)c1nc2ccccc2[nH]1,nt,nt,-14.0,-0.3,-8.2,66.5*
CC1CCN(C(=O)Nc2ccc3nsnc3c2)CC1,0.2,3.0,4.8,nt,-3.7,-159.8
NS(=O)(=O)c1ccc(Nc2nc(-c3cccc([N+](=O)[O-])c3)cs2)cc1,-1.4,-6.2,25.0,73.1*,-198.5,6.8
CCN1[C@H](C(=O)N(C)C)[C@@H](CO)[C@@H]2Cn3c(ccc(-c4cccc(OC)c4)c3=O)[C@@H]21,nt,nt,nt,14.0,nt,nt
COc1ccccc1C(=O)N1[C@@H](C(C)C)COc2cc(Br)ccc2S1(=O)=O,nt,nt,-24.6,31.9,20.2,35.7
O=C(c1ccccc1)c1cc([N+](=O)[O-])ccc1N1CCCC1,23.3,-0.9,-15.8,-5.3,-11.4,21.5
O=C1C=C(c2c(O)ccc3ccccc23)c2ccccc2C1=O,nt,nt,-35.7,95.0*,88.4*,106.8*
CCCCn1c(=N)n(CC(O)c2ccccc2)c2ccccc21 (configuration not stated),-33.0,1.1,6.0,6.0,-6.1,8.2
O=C(CCl)Nc1cc(SCC(O)CO)cc([N+](=O)[O-])c1 (configuration not stated),nt,3.6,-93.3*,72.7*,95.8*,105.7*
CCCn1c(C)cc(C(=O)COc2ccc(-c3nnco3)cc2)c1C,8.7,16.4*,3.7,-44.5,-8.8,-98.9
Cc1cccc(CSc2nc(N)c(C#N)c(-c3cccs3)c2C#N)c1,30.3,8.1,-20.4,nt,18.8,63.0*
O=C(CN1C(=O)c2ccccc2S1(=O)=O)c1ccccc1F,21.0,12.2,13.3,73.3*,4.7,5.0
CCCNC(=O)Nc1ccc2c(c1)C(=O)N(C)C[C@@H](OC)[C@@H](C)CN(C(C)=O)[C@@H](C)CO2,nt,nt,nt,-21.3,nt,nt
CCCc1ccc(OCc2ccc(C(=O)N3CCCC3)o2)cc1,-12.6,16.8*,-17.8,-31.3,16.0,-106.3
COc1ccccc1NC(=S)NC1CCCCC1,-20.3,0.0,-4.5,8.7,8.5,-16.2
CCCc1nc([N+](=O)[O-])c(S(=O)(=O)c2ccccc2)n1CC(C)C,37.9,4.0,-16.3,13.4,55.0*,47.8
